These results are taken from PubChem BioAssay.

One assay concerns the target Albumin (Bos taurus) (UniProt P02769). Put plainly: bovine serum albumin binders on microarray, profiling panel, artefact control for SMM control protein annotation, biochemical, small-molecule microarray, Alexa647 label, 635/667 nm fluorescence (AID 1118).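 Also: score merges 667 nm emission intensity and signal-to-noise per printed compound spot.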 Particulars: BSA-A647 binding, fluorescence 635 nm, higher = more signal.
Assay [1] can be described thus: small-molecule microarray binders of probe aXIP, primary screen, biochemical, NeuroSMM set, 635/667 nm fluorescence (AID 1119).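 Also: probe is the protein aXip251-270 applied at 1 µg/mL to compound-printed slides; binding of probe to printed compounds measured as 667 nm fluorescence plus signal to noise.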 The conditions noted are these: higher = more signal, called active from +8 up or from −8 down.
A short description of assay [2]: small-molecule binders of probe aNOTCH3, primary screen, biochemical, small-molecule microarray, 635/667 nm fluorescence (AID 1120).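 Also: probe is a biotin-tagged antibody raised against NOTCH3 rather than NOTCH3 protein; score merges spot fluorescence near 667 nm with spot signal to noise.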 Particulars: higher = more signal.
Assay [3] in a line: small-molecule binders of probe aNOTCH2, primary screen, biochemical, small-molecule microarray, 635/667 nm fluorescence (AID 1121).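 Also: score merges feature fluorescence read at 667 nm with its signal to noise.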 The conditions noted are these: higher = more signal.
The target in assay [4] is Carbonic anhydrase 2 (Homo sapiens) (UniProt P00918). The assay is described as follows: CAII small-molecule binders, profiling panel, biochemical, small-molecule microarray, Alexa647-labelled CAII (AID 1122). The conditions noted are these: CAII-A647 binding fluorescence, higher = more signal.
Assay [5] can be described thus: COS7 lysate on small-molecule microarray, probe aHis, 635 nm (AID 1123).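 Also: z-score combines 667nm fluorescence intensity with signal-to-noise per printed compound spot.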 The conditions noted are these: COS7 cell lysate, fluorescence, higher = more signal.
Assay [6] in a line: compound binding in COS7 lysate, probe aLAP1, primary screen, cell lysate, small-molecule microarray (AID 1124).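 Also: lysate comes from COS7 cells expressing LAP1 and is applied at 0.3 µg/mL; score merges spot fluorescence near 667 nm with signal-to-noise over triplicate slides.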 Particulars: probe aLAP1, fluorescence, higher = more signal.
The subject of another assay is Sam68 (KHDRBS1). Put plainly: Sam68 small-molecule binders, primary screen, biochemical, small-molecule microarray, 635 nm fluorescence (AID 1125).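 Also: score merges 667 nm channel intensity with signal to noise over triplicate slides.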 The conditions noted are these: small-molecule microarray binding, higher = more signal.
Assay [7] relates to Chordin-like protein 2 (CHRDL2). The assay is described as follows: CHRDL2 small-molecule binders, primary screen, biochemical, small-molecule microarray, 635 nm fluorescence (AID 1126).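 Also: printed compound slides probed with Chrdl2 protein at 4 µg/mL for 1 h at 4 C; score merges 667 nm emission intensity with signal to noise over three replicate slides.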 Particulars: small-molecule microarray binding, fluorescence 635 nm; higher = more signal.
The target of assay [8] is Concanavalin-A (Canavalia ensiformis) (UniProt P02866). Put plainly: ConA small-molecule binders, primary screen, artefact control for SMM control protein annotation, biochemical, small-molecule microarray, Alexa647 label, 635 nm (AID 1127).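 Also: z combines 667 nm emission intensity with signal-to-noise across three replicate slides.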 The conditions noted are these: ConA-A647 binding fluorescence, higher = more signal.
Chain of Concanavalin-A (Canavalia ensiformis) (P02866 whole entry, looked up): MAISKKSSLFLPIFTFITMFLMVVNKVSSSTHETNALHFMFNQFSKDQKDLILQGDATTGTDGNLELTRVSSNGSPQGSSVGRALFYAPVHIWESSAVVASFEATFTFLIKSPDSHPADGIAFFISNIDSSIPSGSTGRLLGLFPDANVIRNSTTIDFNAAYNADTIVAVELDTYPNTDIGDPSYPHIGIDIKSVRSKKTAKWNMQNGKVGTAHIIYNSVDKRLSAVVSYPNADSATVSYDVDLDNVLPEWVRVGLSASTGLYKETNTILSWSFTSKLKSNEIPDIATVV
Assay [9] is described as follows: anti-His antibody binders, primary screen, artefact control for SMM control protein annotation, biochemical, small-molecule microarray, 635 nm fluorescence (AID 1128).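 Also: score merges feature fluorescence with signal-to-noise for each printed compound spot.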 Particulars: anti-His Alexa647 antibody binding, higher = more signal.
The subject of assay [10] is Human papillomavirus type 1a E7 protein (residues 1-88). Put plainly: HPV1a E7 small-molecule binders, primary screen, biochemical, small-molecule microarray, residues 1-88, 635 nm (AID 1129). The conditions noted are these: small-molecule microarray binding, fluorescence 635 nm; higher = more signal.
Assay [11] has as its target Focal adhesion kinase 1 (Homo sapiens) (UniProt Q05397). The assay is described as follows: small-molecule microarray binders of FAK, primary screen, biochemical, 635/667 nm fluorescence, BSA, DTT (AID 1130).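 Also: composite of spot emission at 667 nm and signal to noise over triplicate slides.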 Particulars: PTK2 binding, 635 nm fluorescence, higher = more signal.
Assay [12] relates to Fibrinogen (Alexa647-labelled). The assay is described as follows: fibrinogen binders on compound microarrays, profiling panel, artefact control for SMM control-protein annotation, biochemical, small-molecule microarray, 635/667 nm fluorescence (AID 1131).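 Also: z-score merges 667 nm fluorescence with per-spot signal-to-noise over triplicate slides.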 Particulars: fibrinogen-A647 binding fluorescence, higher = more signal.
Assay [13] deals with Follistatin (Homo sapiens) (UniProt P19883). Put plainly: follistatin binders on small-molecule microarrays, primary screen, biochemical, small-molecule microarray, 635/667 nm fluorescence (AID 1132). Particulars: FST binding, 635 nm fluorescence, higher = more signal.
Chain of Follistatin (Homo sapiens) (P19883 whole entry, looked up): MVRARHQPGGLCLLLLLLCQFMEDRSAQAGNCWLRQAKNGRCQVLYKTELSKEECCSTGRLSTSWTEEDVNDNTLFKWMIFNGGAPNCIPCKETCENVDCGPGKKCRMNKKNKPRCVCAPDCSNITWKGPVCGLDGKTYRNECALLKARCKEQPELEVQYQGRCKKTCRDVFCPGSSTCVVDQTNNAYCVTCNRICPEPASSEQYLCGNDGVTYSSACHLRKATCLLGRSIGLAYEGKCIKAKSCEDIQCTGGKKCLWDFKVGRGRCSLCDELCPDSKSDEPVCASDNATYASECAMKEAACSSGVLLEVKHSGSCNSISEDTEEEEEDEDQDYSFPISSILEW
The target of assay [14] is Fibroblast growth factor 2 (Homo sapiens) (UniProt P09038). The assay is described as follows: FGF2 binders on small-molecule microarrays, primary screen, biochemical, small-molecule microarray, 635/667 nm fluorescence (AID 1133). Particulars: small-molecule microarray binding, FGF2, fluorescence 635/667; higher = more signal.
Chain of Fibroblast growth factor 2 (Homo sapiens) (P09038 whole entry, looked up): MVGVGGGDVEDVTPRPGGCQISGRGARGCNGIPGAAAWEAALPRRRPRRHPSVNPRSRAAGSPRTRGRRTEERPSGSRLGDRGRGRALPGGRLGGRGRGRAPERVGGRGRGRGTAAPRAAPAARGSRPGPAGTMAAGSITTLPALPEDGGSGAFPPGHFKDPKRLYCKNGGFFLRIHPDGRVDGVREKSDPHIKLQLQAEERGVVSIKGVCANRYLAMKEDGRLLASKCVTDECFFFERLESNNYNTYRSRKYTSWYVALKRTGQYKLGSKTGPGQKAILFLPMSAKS
Assay [15] can be described thus: mitochondrial membrane potential change in A549 cells, profiling panel, cell-based, JC-1 fluorescence, basal, 24 h, 100 nL (AID 1138).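 Also: A549 lung adenocarcinoma cells under basal conditions with no added stimulus; test concentration not given here.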 Particulars: higher = more signal.
Another assay deals with Lefty1. Put plainly: Lefty1 binders on small-molecule microarrays, primary screen, biochemical, small-molecule microarray, 635/667 nm fluorescence (AID 1139). The conditions noted are these: small-molecule microarray binding, fluorescence 635/667; higher = more signal.
The subject of assay [16] is wheat germ agglutinin (Triticum aestivum), Alexa647-labelled. Put plainly: wheat germ agglutinin binders on compound microarrays, profiling panel, artefact control for SMM control-protein annotation, biochemical, small-molecule microarray, 635/667 nm fluorescence (AID 1140).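 Also: score merges 667 nm feature emission with signal to noise over triplicate slides.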 Particulars: WGA-A647 binding, 635 nm fluorescence, higher = more signal.
In assay [17] the target is Luciferin 4-monooxygenase (Photinus pyralis) (UniProt P08659). The assay is described as follows: firefly luciferase enzyme inhibitors, primary screen, biochemical, luminescence, purified enzyme, 2006 set (AID 1141).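 Also: cell-free assay with purified firefly luciferase at 100 ng per well in PBS; test concentration not given here.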 Particulars: SteadyGlo luminescence, 30 min, higher = more signal, called active from +8 up or from −8 down.
Chain of Luciferin 4-monooxygenase (Photinus pyralis) (P08659 whole entry, looked up): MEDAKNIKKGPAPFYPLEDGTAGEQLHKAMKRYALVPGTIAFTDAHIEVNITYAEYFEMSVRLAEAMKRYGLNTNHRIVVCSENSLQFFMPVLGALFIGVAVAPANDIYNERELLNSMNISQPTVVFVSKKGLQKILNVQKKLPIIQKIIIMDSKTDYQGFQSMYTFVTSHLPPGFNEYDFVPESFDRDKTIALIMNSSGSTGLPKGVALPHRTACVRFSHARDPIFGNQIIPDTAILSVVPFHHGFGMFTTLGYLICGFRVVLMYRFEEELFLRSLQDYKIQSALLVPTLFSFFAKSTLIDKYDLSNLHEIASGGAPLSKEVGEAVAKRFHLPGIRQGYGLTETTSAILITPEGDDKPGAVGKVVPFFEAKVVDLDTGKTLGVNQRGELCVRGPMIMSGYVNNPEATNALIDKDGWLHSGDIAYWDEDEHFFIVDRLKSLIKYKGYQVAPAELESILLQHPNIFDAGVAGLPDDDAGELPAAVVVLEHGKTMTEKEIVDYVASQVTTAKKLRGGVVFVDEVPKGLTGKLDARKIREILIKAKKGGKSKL

Activity calls are given as the source filed them.

Chain of Focal adhesion kinase 1 (Homo sapiens) (Q05397 whole entry, looked up): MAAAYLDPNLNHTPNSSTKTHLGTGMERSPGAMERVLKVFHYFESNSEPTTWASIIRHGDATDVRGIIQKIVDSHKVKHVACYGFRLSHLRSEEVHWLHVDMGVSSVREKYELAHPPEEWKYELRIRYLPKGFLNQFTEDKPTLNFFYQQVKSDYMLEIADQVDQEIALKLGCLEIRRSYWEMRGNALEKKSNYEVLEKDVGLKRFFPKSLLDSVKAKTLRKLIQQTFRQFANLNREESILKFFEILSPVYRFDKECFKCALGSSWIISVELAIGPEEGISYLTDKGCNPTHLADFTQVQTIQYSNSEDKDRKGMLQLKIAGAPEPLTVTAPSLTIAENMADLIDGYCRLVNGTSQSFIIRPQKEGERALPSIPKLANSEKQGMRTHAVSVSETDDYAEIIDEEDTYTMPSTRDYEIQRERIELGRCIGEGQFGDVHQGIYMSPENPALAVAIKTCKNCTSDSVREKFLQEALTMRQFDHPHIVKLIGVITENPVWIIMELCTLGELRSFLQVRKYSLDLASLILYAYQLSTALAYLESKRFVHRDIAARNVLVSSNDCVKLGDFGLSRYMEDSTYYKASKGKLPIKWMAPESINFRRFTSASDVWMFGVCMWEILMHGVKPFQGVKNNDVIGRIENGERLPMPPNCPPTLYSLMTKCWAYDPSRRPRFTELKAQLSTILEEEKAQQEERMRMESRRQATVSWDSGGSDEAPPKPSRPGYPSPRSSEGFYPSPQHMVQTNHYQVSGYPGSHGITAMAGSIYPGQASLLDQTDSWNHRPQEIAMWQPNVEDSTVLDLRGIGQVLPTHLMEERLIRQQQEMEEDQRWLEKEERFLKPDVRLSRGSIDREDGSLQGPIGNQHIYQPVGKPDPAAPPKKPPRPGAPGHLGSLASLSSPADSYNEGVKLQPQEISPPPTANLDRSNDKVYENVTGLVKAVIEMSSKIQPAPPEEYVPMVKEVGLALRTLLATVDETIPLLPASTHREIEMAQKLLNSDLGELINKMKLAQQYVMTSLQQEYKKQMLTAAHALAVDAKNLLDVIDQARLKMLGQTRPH
Chain of Albumin (Bos taurus) (P02769 whole entry, looked up): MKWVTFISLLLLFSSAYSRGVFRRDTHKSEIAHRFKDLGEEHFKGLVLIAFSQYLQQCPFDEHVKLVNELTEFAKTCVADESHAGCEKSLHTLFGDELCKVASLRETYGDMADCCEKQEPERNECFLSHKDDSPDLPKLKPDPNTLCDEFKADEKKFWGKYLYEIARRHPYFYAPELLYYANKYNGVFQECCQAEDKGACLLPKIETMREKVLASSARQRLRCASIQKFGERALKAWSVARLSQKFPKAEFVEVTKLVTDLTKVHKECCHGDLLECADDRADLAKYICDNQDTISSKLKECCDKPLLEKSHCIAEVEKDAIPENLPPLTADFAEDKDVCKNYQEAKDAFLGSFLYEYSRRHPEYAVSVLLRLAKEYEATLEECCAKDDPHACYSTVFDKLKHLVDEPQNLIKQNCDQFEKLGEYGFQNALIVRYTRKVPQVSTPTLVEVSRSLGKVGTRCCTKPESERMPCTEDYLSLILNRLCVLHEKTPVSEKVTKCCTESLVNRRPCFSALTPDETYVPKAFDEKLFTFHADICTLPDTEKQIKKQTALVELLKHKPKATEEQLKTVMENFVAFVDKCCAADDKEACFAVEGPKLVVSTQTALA

Take `c1ccc(C2NCCc3c2[nH]c2ccccc32)cc1` (stereo not given): the composite z-score in the assay with Albumin (Bos taurus) is 0.0809; in assay [2], 0.0876; in assay [3], -0.053; in assay [4] it was 0.743; in assay [5] it was -0.0295; in [6], -0.0502. Moreover, the composite z-score is -0.409 in the assay with Sam68 (KHDRBS1); 0.195 in assay [7]; -0.082 in [8]; 0.191 in assay [9]; -0.805 in assay [10]; -0.0707 in assay [11]. The composite z-score in [12] is -1.82; in assay [13] it was 0.236; in assay [14], 0.737; in the assay on Lefty1, 0.588; in [16], 0.466. Also, the composite Z-score in assay [1] is -0.0389 (inactive). Moreover, the z-score is -0.104 in assay [15] and 0.495 (inactive) in [17].
Turning to `COc1ccc(O[C@H]2C=C[C@@H](c3ccccc3)O[C@@H]2COC(=O)CCC(C)=NOC[C@@H](C)[C@H](OCc2ccccc2)C(C)C)cc1`, the composite z-score was -0.874 with Albumin (Bos taurus); -0.155 in assay [2]; -0.157 in [3]; -0.608 in assay [4]; -0.52 in [5]; -0.212 in [6]. Besides, the composite z-score is -1.03 in the assay on Sam68 (KHDRBS1); -0.522 in assay [7]; -2.04 in assay [8]; 0.904 in [9]; -0.834 in assay [10]; -0.592 in assay [11]. In addition, the composite z-score in assay [12] is -1.24; in assay [13], -0.865; in assay [14], -0.621; in the assay with Lefty1, -0.338; in assay [16], -0.606. Further, the composite Z-score in assay [1] was 0.289 (inactive). The z-score is -0.345 in assay [15] and 1.05 (inactive) in assay [17].
For the molecule `C=CC[C@@H]1C=C[C@H](ON=C2c3cc(OC)ccc3O[C@H](c3cccc(OC)c3)[C@H]2O)[C@@H](CO)O1`, the composite z-score with Albumin (Bos taurus) is 0.764; in assay [2], -0.253; in [3], -0.0956; in [4] it was 0.427; in assay [5], 0.425; in assay [6], 0.266. Besides, the composite z-score in the assay with Sam68 (KHDRBS1) is -0.194; in [7], 0.105; in assay [8], -0.302; in assay [9], -0.738; in [10], -0.133; in assay [11], 0.374. Also, the composite z-score in [12] is 0.352; in [13] it was -0.0389; in [14], 0.369; in the assay with Lefty1, 0.873; in assay [16], 0.499. The composite Z-score in [1] is 0.196 (inactive). Further, the z-score in [15] is -0.102; in [17] it was -0.101 (inactive).
Consider `CCOC(=O)C[C@H]1[C@H](OC(=O)c2ccc(C(=O)c3ccccc3)cc2)[C@@H](NC(=O)c2ccc(-c3ccccc3)cc2)c2cc(OCCCO)ccc2N1C(=O)c1ccc2ccccc2n1`, for which the composite z-score in the assay with Albumin (Bos taurus) is 0.0279; in assay [2], 0.0084; in assay [3], -0.101; in assay [4] it was 0.0886; in [5], 0.71; in assay [6], -0.142. For the same molecule, the composite z-score with Sam68 (KHDRBS1) stood at 1.31; in assay [7], 0.611; in assay [8] it was 0.844; in assay [9] it was 0.128; in assay [10], 1.01; in assay [11] it was 0.0723. Also, the composite z-score in assay [12] amounted to 0.873; in assay [13] it was 0.864; in assay [14] it was 0.688; in the assay on Lefty1 it was 1.07; in [16] it was 0.185. The composite Z-score in [1] was 0.228 (inactive). The values for the z-score in [15] and in assay [17] were 0.421 and 0.881 (inactive), respectively.
As to `O=C1O[C@@H](c2ccccc2)[C@@H](c2ccccc2)N2[C@@H](c3ccc(O)cc3)[C@]3(C(=O)Nc4ccccc43)[C@@H](C(=O)O)[C@H]12`, the composite z-score with Albumin (Bos taurus) was 0.592; in assay [2] it was -0.0903; in [3] it was -0.1; in assay [4] it was 0.59; in assay [5], 1.45; in [6] it was 0.448. Also, the composite z-score is 1.33 in the assay on Sam68 (KHDRBS1); -0.903 in assay [7]; 0.666 in assay [8]; 3.02 in [9]; 1.2 in assay [10]; 0.49 in assay [11]. For the same molecule, the composite z-score was 0.508 in assay [12]; -0.167 in assay [13]; -0.352 in assay [14]; -0.351 in the assay with Lefty1; 0.547 in assay [16]. Moreover, the composite Z-score in [1] is 1.76 (inactive). For the same molecule, the z-score in [15] was -0.517; in assay [17], -0.0041 (inactive).
